The values below come from PubChem BioAssay.

Assay [1] can be described thus: viability loss in pontine glioma line – cell-based, SU-DIPG-XVII, MIPE5.0, CellTiter-Glo, qHTS, dose response (AID 1347060).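 On AC50: cells exposed to compound for 48 hours before viability readout.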 Particulars: CellTiter-Glo ATP luminescence. In general terms: Cellular ATP, detected with luciferase, serves as a proxy for viable cell number.
The nature of assay [2]: viability loss in pontine glioma line – cell-based, JHH-DIPG-1, MIPE4.0, CellTiter-Glo, qHTS, dose response (AID 1347062; cut-off not given, nearly all actives have AC50 up to about 27 µM;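 on AC50: cells exposed to compound for two days before readout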). Particulars: JHH-DIPG-1 viability, CellTiter-Glo ATP luminescence.
A short description of assay [3]: viability loss in pontine glioma line – cell-based, SU-DIPG-IV, MIPE4.0, CellTiter-Glo, qHTS, dose response (AID 1347063; cut-off not given, nearly all actives have AC50 up to about 30 µM;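 further: compound exposure lasted 48 hours before the viability readout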). Particulars: CellTiter-Glo ATP luminescence.
The nature of assay [4]: viability loss in pontine glioma line – cell-based, SU-DIPG-XIII, MIPE5.0, CellTiter-Glo, qHTS, dose response (AID 1347064; cut-off not given, nearly all actives have AC50 up to about 23 µM;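 on AC50: cells exposed to compound for 48 hours before the viability read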). Particulars: CellTiter-Glo ATP luminescence.
Assay [5] is described as follows: viability loss in pontine glioma line – cell-based, SU-DIPG-XXV, MIPE5.0, CellTiter-Glo, qHTS, dose response (AID 1347065).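 Further: cells exposed to compound for 48 hours before ATP readout.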 Particulars: CellTiter-Glo ATP luminescence.
A short description of assay [6]: JHH-DIPG-1 glioma cell viability, MIPE5.0 library, CellTiter-Glo luminescence, qHTS (AID 1347067).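 Further: cells exposed to compound for 48 hours before readout.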 Particulars: JHH-DIPG-1 glioma viability, CellTiter-Glo ATP luminescence.
Assay [7] is described as follows: growth inhibition of DIPG cells – cell-based, MIPE5.0 library, qHTS (AID 1347068; cut-off not given, nearly all actives have IC50 up to about 30 µM;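 on IC50: cells exposed to compound for 48 hours before viability readout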). Particulars: SU-DIPG-XXV viability. On the technique in general: qHTS replaces the single test concentration by a dilution series.
Assay [8] can be described thus: viability loss in pontine glioma line – cell-based, SU-DIPG-XIII, MIPE4.0, CellTiter-Glo, qHTS, dose response (AID 1347061; cut-off not given, nearly all actives have AC50 up to about 37 µM;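 further: cells exposed to compound for 48 hours before readout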). Particulars: CellTiter-Glo ATP luminescence.
Assay [9] is described as follows: growth inhibition of DIPG cells – cell-based, MIPE4.0 library, CellTiter-Glo luminescence, qHTS (AID 1347066; cut-off not given, nearly all actives have AC50 up to about 30 µM;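 further: cells exposed to compound for 48 hours before readout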). Particulars: SU-DIPG-VI viability, CellTiter-Glo ATP luminescence.
Assay [10] in a line: GFP-Q80 aggregate reduction, neuronal-like cells, cell-based, NGF-treated PC12, GFPQ80 (AID 1614).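 Further: lower means fewer inclusions and 0 means no inclusions at all.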 Particulars: PC12 NGF-treated GFP-polyQ80 inclusion reduction.
For assay [11], the target named is ATP-dependent translocase ABCB1 (Homo sapiens) (UniProt P08183). In words: P-glycoprotein substrate transport blockade – cell-based (AID 377; in the data active means fluorescence slope change above about 50%). Particulars: MDR1-expressing cells, fluorescent substrate accumulation slope; stronger effect = higher value; concentration not given here.
The subject of assay [12] is Aerobactin synthetase IucA (Klebsiella pneumoniae). The experiment in a line: inhibition of K. pneumoniae IucA enzyme – biochemical, Tocris library, absorbance (AID 1345561; call rule not given here;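 further: 100% = enzyme without compound and 0% = no enzyme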). Particulars: purified IucA enzyme assay, absorbance (OD) read-out; stronger effect = lower value;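 tested at 8 µM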.
Assay [13] in a line: compounds altering HSF1 focus formation in cells – imaging, Selleck Cancer Library (AID 1347162; in the data active means plate-normalised HSF1 focus index below about 0.46). Particulars: human cells, HSF1 nuclear foci imaging, at 10 µM; SSMD: measured here: HSF1 foci SSMD mean; cell count: measured here: cell number; plate-normalised HSF1 focus index: stronger effect = lower value.
Assay [14] is described as follows: compounds altering circadian rhythm period length – cell-based, LOPAC library, luminescence reporter (AID 2774; call rule not given here;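 further: values are relative to mean of DMSO wells on each plate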). Particulars: circadian reporter cells, at 7 µM, actives lie on both sides.
For assay [15], the system named is Hepatitis C virus NS3 helicase. In words: blockers of NS3h binding to ssDNA – biochemical, fluorescence polarization, LOPAC1280 library, primary screen (AID 687035; in the data active means inhibition above about 37%). Particulars: Purified HCV NS3 helicase, Cy5-dT15 ssDNA binding fluorescence polarization; stronger effect = higher value; concentration not given here. A general note: Polarisation of emitted light reports the rotation of a fluorescent probe.

A short description of assay [16]: compounds altering Cy5-DNA-NS3h complex signal – biochemical, LOPAC1280, artefact control for HCV NS3 helicase inhibitor project (AID 687037; call rule not given here). Particulars: Cy5-DNA-NS3h complex fluorescence interference counterscreen.
A short description of assay [17]: blockers of cellular phospholipid synthesis – cell-based, LOPAC library, screen 4, primary screen (AID 1347384; call rule not given here). Particulars: animal cells, phospholipid biosynthesis inhibition screen; at 10 µM.

Inconclusive results are not listed. Active and inactive are the calls of the source. Unless noted, cut-off not given; nearly all actives show AC50 up to about 26 µM.

Sequence of ATP-dependent translocase ABCB1 (Homo sapiens) (P08183 whole entry, looked up): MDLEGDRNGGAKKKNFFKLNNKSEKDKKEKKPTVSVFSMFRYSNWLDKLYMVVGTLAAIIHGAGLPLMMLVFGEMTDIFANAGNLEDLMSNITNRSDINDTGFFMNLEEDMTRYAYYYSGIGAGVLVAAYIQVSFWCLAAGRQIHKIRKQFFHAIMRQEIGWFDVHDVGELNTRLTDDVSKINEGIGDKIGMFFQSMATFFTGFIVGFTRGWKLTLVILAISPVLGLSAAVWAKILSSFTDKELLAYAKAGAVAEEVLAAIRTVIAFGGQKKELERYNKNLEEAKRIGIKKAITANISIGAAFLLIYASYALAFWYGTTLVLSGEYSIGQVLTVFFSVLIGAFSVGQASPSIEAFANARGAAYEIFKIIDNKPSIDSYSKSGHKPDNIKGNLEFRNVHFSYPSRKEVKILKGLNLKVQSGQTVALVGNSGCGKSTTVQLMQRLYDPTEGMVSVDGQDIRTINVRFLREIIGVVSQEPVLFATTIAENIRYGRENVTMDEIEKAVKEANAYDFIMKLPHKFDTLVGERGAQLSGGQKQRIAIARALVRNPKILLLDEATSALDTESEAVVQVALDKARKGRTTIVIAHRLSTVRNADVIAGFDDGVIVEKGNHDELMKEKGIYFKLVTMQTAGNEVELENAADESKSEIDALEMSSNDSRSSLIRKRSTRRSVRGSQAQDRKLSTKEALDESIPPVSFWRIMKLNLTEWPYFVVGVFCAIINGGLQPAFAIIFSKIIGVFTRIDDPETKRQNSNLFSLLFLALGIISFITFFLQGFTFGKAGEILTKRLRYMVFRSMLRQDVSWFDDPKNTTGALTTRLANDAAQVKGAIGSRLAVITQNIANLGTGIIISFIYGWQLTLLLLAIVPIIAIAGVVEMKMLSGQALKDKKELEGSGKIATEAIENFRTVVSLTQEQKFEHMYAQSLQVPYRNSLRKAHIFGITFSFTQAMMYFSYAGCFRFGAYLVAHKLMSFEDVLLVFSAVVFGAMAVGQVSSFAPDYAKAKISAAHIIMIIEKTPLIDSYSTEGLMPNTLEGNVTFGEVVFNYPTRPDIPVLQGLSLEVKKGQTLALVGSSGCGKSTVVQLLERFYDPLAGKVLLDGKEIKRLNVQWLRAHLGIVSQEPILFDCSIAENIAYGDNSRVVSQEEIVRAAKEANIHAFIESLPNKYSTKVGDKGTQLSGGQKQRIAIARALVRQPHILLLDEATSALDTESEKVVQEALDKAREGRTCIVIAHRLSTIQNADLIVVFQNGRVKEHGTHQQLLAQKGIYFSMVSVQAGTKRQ

With `COc1cc([C@@H]2c3cc4c(cc3[C@H](O)[C@H]3COC(=O)[C@H]23)OCO4)cc(OC)c1OC`, the AC50 (usually the midpoint of the concentration-response curve, whichever way the signal moves) in assay [1] was 0.0417 µM (active); in assay [2], 0.0743 µM (active); in assay [4], 0.0295 µM (active); in [5], 0.0468 µM (active); in [6], 0.0295 µM (active). Further, the result in assay [3] was inactive. Besides, the IC50 (as a rule, the concentration at which inhibition is half-maximal) in assay [7] is 0.0525 µM (active).
As for `C[C@]12C=CC(=O)C=C1CC[C@@H]1[C@@H]2C(=O)C[C@@]2(C)[C@H]1CC[C@]2(O)C(=O)CO`, the outcome in assay [1], in assay [8], in assay [2], in assay [3], in assay [4] and in [5] was inactive. Also, the molecule was classed as inactive in assay [9], in [6] and in assay [7].
Regarding `CC(C)C1CCC(C(=O)N[C@H](Cc2ccccc2)C(=O)O)CC1` (stereo partly specified), the call in assay [1], in assay [8], in [2], in assay [3], in [4] and in assay [5] was inactive. For the same molecule, the call in [9], in assay [6] and in [7] was inactive.
Molecule `CC(=O)OCC[N+](C)(C)C` had an inclusion score in [10] of 2.
In the case of `C[C@H]1C[C@@H]2[C@H]([C@@H](O)C[C@@]3(C)[C@H]2CC[C@]3(O)C(=O)CO)[C@@]2(C)C=CC(=O)C=C12`, the fluorescence slope change in assay [11] was 127% (active). In addition, the result in [1], in assay [2], in [4], in assay [5], in [6] and in [7] was inactive.
With `CC[C@H](C)C(=O)O[C@H]1C[C@H](O)C=C2C=C[C@H](C)[C@H](CC[C@@H](O)C[C@@H](O)CC(=O)O)[C@H]21`, the remaining activity (in general, the signal under treatment as a percentage of the control signal) in [12] is 123% (inactive). In addition, the AC50 in assay [1] was 23.5 µM (active). Besides, the result in [8], in [3], in assay [4], in [6] and in assay [7] was inactive.
On to `CC(=O)[C@H]1CC[C@H]2[C@@H]3C[C@H](C)C4=CC(=O)CC[C@]4(C)[C@H]3[C@@H](O)C[C@]12C`, for which the fluorescence slope change in assay [11] is 55.7% (active).
Still for that read-out and setting: the same measure for `CCS(=O)(=O)CCn1c([N+](=O)[O-])cnc1C`: 11.6% (inactive).
For the molecule `O=C1[C@H](CC[C@H](O)c2ccc(F)cc2)[C@@H](c2ccc(O)cc2)N1c1ccc(F)cc1`, the call in assay [1] was inactive. Further, the AC50 in [5] was 20.9 µM (active). Further, the molecule was called inactive in assay [7]. Also, in assay [13], the SSMD came to 0.185, the cell count came to 6580 and the plate-normalised HSF1 focus index was 1.01 (inactive).
On to `CN(C)c1ccc(O)c2c1C[C@H]1C[C@H]3[C@H](N(C)C)C(=O)C(C(N)=O)=C(O)[C@@]3(O)C(=O)C1=C2O`, for which the fluorescence slope change in assay [11] was 103% (active). Further, the inclusion score in assay [10] was 0. Besides, the molecule was called inactive in assay [2], in assay [9], in [6] and in [7].
Regarding `CN1CCN(CCCN2c3ccccc3Sc3ccc(C(F)(F)F)cc32)CC1`, the fluorescence slope change in assay [11] is 134% (active). The period change in assay [14] was 0.025 h (inactive). Besides, the inhibition (usually the drop in the measured response relative to a control, in per cent) in assay [15] is -6% (inactive). For the same molecule, the fluorescence ratio (interference) in assay [16] is 0.9 (inactive). The results for the half-maximal activity concentration (AC50) in assay [8], in [5] and in [6] were 18.7 µM (active), 18.6 µM (active) and 23.5 µM (active), respectively. Also, the molecule was classed as inactive in assay [2], in assay [9] and in assay [17].
`Cc1c(OCC(F)(F)F)ccnc1CS(=O)c1nc2ccccc2[nH]1` (stereo unspecified): the inclusion score in [10] amounted to 2. The period change in assay [14] was -0.035 h (inactive). Moreover, the inhibition in assay [15] was -2% (inactive). The fluorescence ratio (interference) in assay [16] was 1 (inactive). Also, the remaining activity in assay [12] is 87.5% (inactive). Also, the molecule was called inactive in assay [1], in assay [3], in [4], in assay [5], in assay [9] and in assay [7]. Further, the molecule was classed as inactive in [17].
On to `C#C[C@]1(O)CC[C@H]2[C@@H]3CCC4=CC(=O)CC[C@@H]4[C@H]3CC[C@@]21CC`, for which the fluorescence slope change in assay [11] was -2.5% (inactive). In addition, the result in assay [1], in assay [8], in assay [2], in [3], in [9] and in assay [6] was inactive. For the same molecule, the molecule was called inactive in assay [7].
For `CCOC(=O)C1=C(COCCN)NC(C)=C(C(=O)OC)C1c1ccccc1Cl` (stereo unspecified), the remaining activity in assay [12] was 107% (inactive).
`C[C@@H]1CC(=O)NN=C1c1ccc(NN=C(C#N)C#N)cc1`: the results for the AC50 in assay [3], in assay [4] and in assay [5] were 23.5 µM (active), 18.6 µM (active) and 9.34 µM (active), respectively.
In the case of `CN(C)CCN(Cc1ccccc1)c1ccccn1`, in assay [10], the inclusion score came out at 2.
Regarding `OCCN(CCO)c1nc(N2CCCCC2)c2nc(N(CCO)CCO)nc(N3CCCCC3)c2n1`, the inclusion score in [10] was 2. Moreover, the period change in [14] is -0.245 h (inactive). Also, the inhibition in assay [15] is -2% (inactive). Besides, the fluorescence ratio (interference) in assay [16] is 1 (inactive). For the same molecule, the remaining activity in assay [12] is 98% (inactive). For the same molecule, the AC50 in assay [8] is 20.9 µM (active); in [5], 18.6 µM (active). Also, the molecule was called inactive in assay [2] and in assay [17].
Consider `CCCCc1oc2ccccc2c1C(=O)c1cc(I)c(OCCN(CC)CC)c(I)c1`, for which the period change in assay [14] was 0.145 h (inactive). Besides, the inhibition in assay [15] is 0% (inactive). The fluorescence ratio (interference) in assay [16] is 0.9 (inactive). Also, the AC50 was 13.2 µM (active) in assay [1]; 7.43 µM (active) in [8]; 23.5 µM (active) in [2]; 1.05 µM (active) in assay [3]; 13.2 µM (active) in assay [4]; 23.5 µM (active) in [9]. In addition, the AC50 in assay [6] was 16.6 µM (active). Further, in assay [7], the IC50 was 23.5 µM (active). The molecule was classed as inactive in assay [17].
On to `CC(=O)OCC(=O)[C@@]1(O)CC[C@H]2[C@@H]3CCC4=CC(=O)CC[C@]4(C)[C@H]3C(=O)C[C@@]21C`, for which, in [14], the period change was -0.03 h (inactive). For the same molecule, the inhibition in assay [15] was -3% (inactive). Besides, the fluorescence ratio (interference) in assay [16] was 0.9 (inactive). In addition, the result in assay [8], in [2], in assay [3], in assay [5], in assay [9] and in assay [6] was inactive. For the same molecule, the result in assay [7] and in assay [17] was inactive.
